This is an account of results in PubChem BioAssay AID504848 (National Center for Advancing Translational Sciences (NCATS), 2011).

About 1,400 (61%) of roughly 2,300 compounds were called active. Inconclusive results (about 29%) are left out. Calls follow the shape of the dose curve; as a rule, active = well fitted inhibition curve with a large enough effect; inconclusive = small, poorly fitted or top-dose-only effect, or effect the other way; inactive = no such curve, though single readings can be large or run the other way. So high a share suggests a set chosen from earlier hits. This is one part of the list.
% is scaled to controls: 0 for no effect and ±100 for the full control effect; potency is read from the fitted curve at half-maximal effect.

This test can be described thus: Confirmation screen for delayed death inhibitors of the malarial parasite plastid, 96 hour incubation. Also: nearly all actives have a fitted effect of over 60% in size. The settings on record: P. falciparum luciferase growth in erythrocytes; series mostly up to 28.7 µM; activity change, negative = inhibition: at the top concentration. A digest of the protocol:
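Erythrocytes infected with luciferase-expressing P. falciparum (2% hematocrit, 0.1% parasitemia final) in RPMI 1640 with 0.5% Albumax, exposed to compounds 96 h at 37 C, 5% CO2. Growth inhibition read as decreased luciferase luminescence.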
Regarding `COc1cc(OC)c2c(-c3cccc(-c4cccc(N)c4)c3)cc(=O)oc2c1`, the Potency was 10 µM (active). For `Cc1cccc[n+]1CC(=O)c1ccc(NC(=O)c2ccccc2)cc1`, the Potency was 5.01 µM (active). Regarding `C=CCNC(=O)c1onc(CSc2cccc(Cl)c2)c1C(=O)O`, the “activity change, negative = inhibition” value was -11.1% (inactive). On to `COc1ccc2[nH]c3c(NCCC4=CCCCC4)ncnc3c2c1`, for which the Potency is 5.62 µM (active). On to `CC(SC#N)C(=O)C12CC3CC(CC(C3)C1)C2` (centres undefined), for which the Potency was 12.6 µM (active).

Turning to `COc1ccc(C(=O)CSc2nnc(C3CCCCC3)n2N)c(OC)c1`, the Potency is 3.16 µM (active). On the same count and under the same terms, under `O=C(NC1CCCC1)c1ccc([N+](=O)[O-])s1` stands 10 µM (active). As for `O=C(CCN1C(=O)/C(=C\c2ccc(F)cc2)SC1=S)Nc1ccccc1`, the “activity change, negative = inhibition” value is 9.76% (inactive). As for `CCOC(=O)c1c(-c2ccc(C)cc2C)csc1NC(=O)CSc1nnnn1C`, the Potency is 3.98 µM (active). As for `CN(Cc1ccccc1Cl)C(=O)C1CCC(=O)N(CCc2cccc(F)c2)C1` (centres undefined), the Potency is 7.94 µM (active). Take `Cc1[nH]c2ccccc2c1/C=N/NC(=O)CNC(=O)Cc1ccccc1`: the “activity change, negative = inhibition” value was -7.72% (inactive).

On to `COc1ccc(/C=C/C(=O)c2ccc(NS(=O)(=O)c3ccc(C)cc3)cc2)cc1O`, for which the Potency was 7.08 µM (active).

As to `COc1ccc2cc3[n+](cc2c1OC)CCc1cc2c(cc1-3)OCO2`, the Potency is 0.501 µM (active). As for `COc1cc(/C=C/C(=O)c2ccc(C)cc2)ccc1OCC#N`, the Potency is 12.6 µM (active). The same measure, in the same setting: to `OC1CCN(c2c3c(nc4cc(-c5ccc(Cl)cc5)nn24)CCC3)CC1` belongs 3.98 µM (active); to `CCC(=O)c1ccc(N2CCN(C(=O)c3cc([N+](=O)[O-])ccc3N3CCN(C)CC3)CC2)c(F)c1`, 11.2 µM (active); to `COc1ccc(S(=O)(=O)N2CCC(C(=O)Nc3ccccc3N3CCCCC3)CC2)cc1OC`, 7.94 µM (active). For the compound `COc1cccc(S(=O)(=O)NCc2ccc(C(=O)NCc3ccccn3)cc2)c1`, the “activity change, negative = inhibition” value was -24.9% (inactive).

`Cc1oc(-c2ccccc2F)nc1CS(=O)(=O)CC(=O)NCCCN1CCN(C)CC1`: the “activity change, negative = inhibition” value was -10.7% (inactive). For `CN(C)c1ccc(NC(=S)NC23CC4CC(CC(C4)C2)C3)cc1`, the Potency is 1.58 µM (active). With `CCC1CCCCN1CCCNC(=O)Cn1c(=O)c2cccn2c2cccnc21` (centres undefined), the “activity change, negative = inhibition” value was -16.3% (inactive). Still for that read-out and setting: under `CCCCNC(=O)c1onc(CSc2cc(C)ccc2C)c1C(=O)O` stands -0.286% (inactive).

For the compound `COc1ccc(-c2csc(N3CCN(C(=O)c4ccco4)CC3)n2)cc1`, the Potency was 12.6 µM (active). Take `NCCCNc1nc(N)c([N+](=O)[O-])c(NC2CCCCC2)n1`: the Potency is 2.82 µM (active). Consider `Cc1ccc(Oc2nc3ccccn3c(=O)c2/C=C(\C#N)C(=O)NC2CCS(=O)(=O)C2)c(C)c1` (centres undefined), for which the Potency was 10 µM (active).

On to `O=C(O)c1ccccc1NS(=O)(=O)c1cccc(-n2sc3ccccc3c2=O)c1`, for which the Potency is 12.6 µM (active). Same read-out and setting: to `Nc1cc[n+](CC(=O)c2ccc3c(c2)OCCO3)cc1` belongs 4.47 µM (active).

Take `O=C(NCc1ccccn1)c1cc(-c2ccc(-c3ccccc3)cc2)nc2ccccc12`: the Potency was 15.8 µM (active). Consider `CCOC(=O)C(C)Sc1cc(CS(=O)(=O)c2ccccc2)nc(-c2ccccc2)n1` (centres undefined), for which the Potency is 12.6 µM (active). Take `CCOC(=O)C1CCCN(C(=O)c2cc3cc4ccc(OC)cc4nc3o2)C1` (centres undefined): the Potency was 7.94 µM (active). As to `O=C(Nc1ccc2c(c1)CCCN2C(=O)c1ccco1)c1cc([N+](=O)[O-])ccc1Cl`, the Potency is 14.1 µM (active).

For the compound `CCCn1c(CN2CCN(C(=O)OCC)CC2)nc2cc(NC(=O)C(C)C)ccc21`, the Potency was 10 µM (active). On the same count and under the same terms, under `O=C(O)CCCN1C(=O)/C(=C\C(Cl)=C\c2ccccc2)SC1=S` stands 5.01 µM (active); under `CN(C)CCn1c(=O)n(Cc2ccco2)c(=O)c2c3c(sc21)CCCCC3`, 10 µM (active); under `O=C(Nc1ccc(C2=NCCN2)cc1)c1ccc(C(=O)Nc2ccc(C3=NCCN3)cc2)c(Cl)c1`, 0.0708 µM (active).

On to `Cc1ccc(NC(=O)c2cc(S(=O)(=O)N3CCc4ccccc43)cn2C)cc1`, for which the Potency was 11.2 µM (active). Regarding `COc1cc(/C=C2/CCC/C(=C\c3cc(O)c(OC)c(Cl)c3)C2=O)cc(Cl)c1O`, the Potency was 7.08 µM (active).

As to `COc1ccccc1N1CCN(CCC(=O)Nc2ccc(F)cc2)CC1`, the Potency is 12.6 µM (active). Still for that read-out and setting: under `Cc1ccc(-n2c(Cl)c(Cl)nc(Cl)c2=O)cc1` stands 11.2 µM (active). Same read-out and setting: under `Cc1ccc(N2C(=O)N3[C@H](c4ccc(F)cc4)[C@@H]4C(=O)N(C5CCCCC5)C(=O)[C@@H]4[C@]3(Cc3ccccc3)C2=O)cc1` stands 5.62 µM (active). Regarding `O=c1[nH]c(C2CCN(S(=O)(=O)c3cccc([N+](=O)[O-])c3)CC2)nc2c1nnn2Cc1ccccc1`, the Potency was 8.91 µM (active). Consider `Cn1c(=O)c(=O)n(C)c2cc(N3CCCCC3)c(NS(=O)(=O)c3ccc(Br)cc3)cc21`, for which the Potency was 12.6 µM (active). On to `Cc1ccc(S(=O)(=O)N(CC(=O)NCc2ccco2)c2ccccc2C)cc1`, for which the Potency was 11.2 µM (active). As for `CCN(CC)C1=N/C(=C\c2ccc(OC)cc2)C(=O)N1c1ccccc1`, the Potency was 12.6 µM (active). Consider `O=C(c1cccs1)N1N=C(c2ccccc2)CC1c1ccccc1O` (centres undefined), for which the Potency was 2.82 µM (active).

With `O=C(C#Cc1ccccc1)Nc1ccccc1F`, the Potency was 12.6 µM (active). Turning to `CCCCN(C)C(=O)C1CCC(CNS(=O)(=O)c2ccc3c(c2)CC(C)N3C(=O)C2CC2)CC1` (centres undefined), the Potency is 5.62 µM (active).

Consider `CNC(=S)N(CCc1c(C)[nH]c2ccc(Cl)cc12)Cc1cccnc1`, for which the Potency is 12.6 µM (active). On to `COc1ccc(C(C)(C)C)cc1NC(=O)c1[nH]c(C)c(C(C)=O)c1C`, for which the Potency is 4.47 µM (active). On to `O=C(O)C1CC=CCC1C(=O)Nc1ccc(S(=O)(=O)N2CCCc3ccccc32)cc1` (centres undefined), for which the “activity change, negative = inhibition” value is -19.2% (inactive). For the compound `CSC1=NC(C)(C)C=C(/C=C/c2ccc(Cl)cc2Cl)N1`, the Potency was 1.78 µM (active). Regarding `O=C(/C=C/c1ccncc1)c1ccc2c(c1)OCCO2`, the Potency is 12.6 µM (active).

For `CC(C)(CNC(=O)/C=C/c1ccc(F)cc1)CNC(=O)/C=C/c1ccc(F)cc1`, the Potency is 8.91 µM (active).

With `COc1ccc(/C=C2\CC/C(=C\c3ccc(OC)c(OC)c3)C2=O)cc1OC`, the Potency is 14.1 µM (active). With `COc1ccc(S(=O)(=O)N2CCCN(S(=O)(=O)c3ccc(OC)c(C)c3)CC2)cc1C`, the Potency was 12.6 µM (active). For `Clc1cccc(CN2CCc3c([nH]c4ccccc34)C2)c1`, the Potency was 12.6 µM (active). Turning to `COC(=O)c1ccc(CNCC(=O)Nc2ccc(C(=O)OC)cc2)cc1`, the “activity change, negative = inhibition” value is -15.1% (inactive). Turning to `CCOc1cc(/C=C2/C(=O)ON=C2C)ccc1OCc1ccccc1`, the “activity change, negative = inhibition” value was 4.29% (inactive).

Consider `O=C(OCC(=O)N1CCN(c2ccccc2)CC1)c1cc(Cl)ccc1[N+](=O)[O-]`, for which the “activity change, negative = inhibition” value is -16.5% (inactive).

Consider `CCC(C)(C)NC(=O)C(c1cccc(OC)c1OC)N(CC(C)C)C(=O)CCC(=O)Nc1cc(C)on1` (centres undefined), for which the Potency was 7.94 µM (active).

`O=C(CCCN1C(=O)/C(=C/c2cccs2)SC1=S)Nc1ccc(O)cc1`: the Potency is 7.08 µM (active). Same read-out and setting: to `COC(=O)[C@H](Cc1ccccc1)N(C)S(=O)(=O)c1cccc(S(=O)(=O)N(C)[C@@H](Cc2ccccc2)C(=O)OC)c1` belongs 14.1 µM (active); to `CN1CCN(C(=O)CCN2C(=O)/C(=C/c3cccc(Br)c3)SC2=S)CC1`, 3.98 µM (active); to `O=C(Nc1nnc(Cc2ccc(F)cc2)s1)Nc1ccccc1F`, 12.6 µM (active). Consider `c1ccc(SCc2cn(C[C@H]3CC[C@@H]([C@@H]4CC[C@H](Cn5cc(CSc6ccccc6)nn5)O4)O3)nn2)cc1`, for which the Potency is 11.2 µM (active). Turning to `COc1ccccc1-n1c(=S)[nH]c2c(sc(=S)n2-c2ccc(C)cc2C)c1=O`, the Potency was 3.16 µM (active). As for `O=C(COc1ccccc1)N1CCN(S(=O)(=O)c2ccc(Br)cc2)CC1`, the Potency is 10 µM (active).

For the compound `CCn1c(=O)cc(C(=O)OC)sc1=Nc1ccc(F)c(F)c1`, the “activity change, negative = inhibition” value was -11.1% (inactive). Take `CCN(CC)CCn1c2c(c(SCC(=O)Nc3nc4ccccc4s3)nc1=O)CCCC2`: the Potency is 2 µM (active).

For `O=C(COc1ccccc1Cl)NC(=S)N1CCc2ccccc21`, the Potency is 14.1 µM (active). On to `COc1cc(C(C)=O)ccc1OCC(O)CN1CCN(c2cc(C)cc(C)c2)CC1` (centres undefined), for which the Potency is 14.1 µM (active). Consider `Cn1c(CCn2ccccc2=O)nc2cc(NC(=O)COc3ccccc3)ccc21`, for which the Potency was 10 µM (active). Regarding `CN1C(=O)C(C)(C)c2cc(S(=O)(=O)NCC3CCC(C(=O)NCc4ccc(F)cc4)CC3)ccc21` (centres undefined), the Potency is 11.2 µM (active). The same measure, in the same setting: to `C/C(CC(=O)NC1CCCCC1)=N\NC(=O)COc1ccc(C)cc1Br` belongs 15.8 µM (active).

As to `CCc1noc(C)c1C(=O)NC1CC(C)(C)Cc2c1cnn2-c1ccccc1` (centres undefined), the Potency was 12.6 µM (active). Take `COc1ccccc1N(Cc1ccccc1)S(=O)(=O)c1cccc(C(=O)Nc2ccccn2)c1`: the Potency was 7.08 µM (active). `COc1ccc(C(=O)NC2CC2)cc1OC1CCN(C/C=C/c2ccccc2)CC1`: the Potency is 2.24 µM (active). Consider `CCCCN(C)CCCNC(=O)c1cc(=O)[nH]c2ccc(S(=O)(=O)N3CCCCC3C)cc12` (centres undefined), for which the Potency is 1.12 µM (active). In the case of `c1ccc2oc(Cc3ccc(Cc4nc5ccccc5o4)cc3)nc2c1`, the Potency is 8.91 µM (active). Take `Cc1ccc(C(=O)NC2CCCCC2)cc1S(=O)(=O)N1CCCC1`: the Potency was 10 µM (active). Regarding `CCCc1c(CC)c(=N)c2ccccc2n1C`, the Potency is 0.0316 µM (active). Regarding `CCN1CCN(Cc2c(O)ccc3c2O/C(=C\C=C\c2ccccc2)C3=O)CC1`, the Potency is 4.47 µM (active). `Cc1cccc(NC(=S)/N=C(\N)Nc2nc(C)c3ccccc3n2)c1`: the Potency is 12.6 µM (active).

For the compound `CCc1ccccc1Nc1nc(N)nc(COC(=O)CCC(=O)c2ccc(F)cc2)n1`, the Potency was 2.51 µM (active). Same read-out and setting: under `Cc1cccc(Oc2nc3ccccn3c(=O)c2/C=C(\C#N)C(=O)NC2CCS(=O)(=O)C2)c1C` (centres undefined) stands 12.6 µM (active).

In the case of `CCC[C@H]1C[C@H](C(=O)N[C@@H]([C@H]2O[C@@H](SC)[C@@H](O)[C@@H](O)[C@@H]2O)[C@H](C)Cl)N(C)C1`, the Potency is 0.199 µM (active). Still for that read-out and setting: to `CCOC(=O)N1CCN(C(=O)c2ccc3c(c2)N(Cc2cc(C)ccc2C)C(=O)c2ccccc2S3=O)CC1` (centres undefined) belongs 3.98 µM (active); to `COc1ccc(C)cc1N(CC(=O)Nc1ccc(S(=O)(=O)N2CCCC2)cc1)S(C)(=O)=O`, 8.91 µM (active). With `Cn1c(=O)c2c([nH]c(=O)n2C)n(C)c1=O`, the “activity change, negative = inhibition” value is -20.4% (inactive).
